# Test results from PubChem BioAssay AID827 (SRMLSC, 2007).
# The campaign covered roughly 140,000 compounds. About 1,700 (1.2%) were called active.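 The calls were made as follows: active = viability at or below a set limit, 4 SD under the median of all tested compounds (cut at about 3.7% in these data); inactive = the rest.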 The sample as a whole holds a higher share of actives than the screen did.
# Experiment: viability loss in PTEN-deleted colon tumor cells – cell-based, HCT116, CellTiter-Glo, primary screen (AID 827);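 also: PTEN knockout HCT116 line with beta catenin targeted HCT116 as companion control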
# Settings: HCT116 PTEN-null viability, 60 h, at 10 µM, active compounds read low
row,SMILES,viability
1,C/C(=N\NC(=O)c1ccc(CSc2nc(C)cc(C)n2)cc1)C1CCCCC1,93% (inactive)
2,COc1ccc(CC(=O)Nc2ccc(C(=O)NC(C)(C)C)cc2)cc1,92.4% (inactive)
3,CCOC(=O)c1ccccc1NS(=O)(=O)c1ccc(OC)cc1,15.6% (inactive)
4,Cc1c(Cl)cnc(NC(=O)COC(=O)c2ccc(S(=O)(=O)NCc3ccco3)cc2)c1Cl,85.2% (inactive)
5,COc1cccc(NC(=O)c2ccc(Cn3cc([N+](=O)[O-])cn3)o2)c1,86.8% (inactive)
6,Cc1noc(C)c1COC(=O)c1cc2ccccc2cc1O,86.5% (inactive)
7,COc1cccc(NC(=O)Cc2ccc(C)cc2)c1,113% (inactive)
8,C=CCOc1ccc(/C=N/NC(=O)C(C)Sc2ccccn2)cc1OCC (stereo not given),103% (inactive)
9,C=CCc1cccc2cc(C(=O)OCC)c(=O)oc12,104% (inactive)
10,CCCCN(C)CCC(=O)Nc1ccc(Cl)cc1,91.2% (inactive)
11,COc1ccc2nc(Nc3nc4cc5c(cc4s3)OCCO5)sc2c1,94.9% (inactive)
12,Cc1cccc(N2CCN(C(=O)c3cnn4c(C(F)F)cc(-c5ccccc5)nc34)CC2)c1C,3.53% (active)
13,CC1CCN(c2ccc(C(=O)Nc3nnc(C4CC4)s3)cc2[N+](=O)[O-])CC1,96.1% (inactive)
14,CCC(C)NCCOCCOc1ccc(Br)cc1C (stereo not given),71% (inactive)
15,COc1ccc(-c2cc(C(=O)NC(Cc3c[nH]c4ccccc34)C(=O)O)c(C)o2)cc1OC (stereo not given),99.7% (inactive)
16,Cc1ccc(Cl)cc1N1CCN(C(=O)c2cccc3c(=O)c(C)c(-c4ccccc4)oc23)CC1,1.24% (active)
17,Cc1[nH]n(-c2ccccc2)c(=O)c1/C=N/NC(=O)c1ccoc1C,3.19% (active)
18,CCC(CC)C(=O)N1CC(=O)Nc2ccc(Br)cc2C1c1ccccc1 (stereo not given),71.6% (inactive)
19,O=C(Nc1cccc2ccccc12)N1CCN(Cc2ccc3c(c2)OCO3)CC1,1.32% (active)
20,O=C(CC(=O)Nc1ccc(Cl)c(Cl)c1)N/N=C/c1ccc(O)cc1,86.7% (inactive)
21,O=C(O)c1ccccc1-c1ccccc1C(=O)Nc1cccc2ccccc12,96% (inactive)
22,O=C(CCC(=O)c1cccs1)NCc1ccccc1,97.4% (inactive)
23,COc1ccc(C2CC(c3ccccc3)=NN2C(=O)CSc2nccc(=O)[nH]2)cc1 (stereo not given),101% (inactive)
24,CCOc1cc(/C=N/NC(=O)OC)ccc1OCCSc1ccc(Cl)cc1,93.7% (inactive)
25,COc1cccc(/C=N/NC(=O)c2cccc([N+](=O)[O-])c2)c1OS(=O)(=O)c1ccc(C)cc1,71.7% (inactive)
26,Cc1nc(CC(=O)NNS(=O)(=O)c2ccc(F)c(Cl)c2)cs1,95.8% (inactive)
27,COc1cc(NS(=O)(=O)c2ccccc2)ccc1-n1nc(C)cc1C,94.5% (inactive)

row,SMILES,viability
1,N=c1n(CCc2ccccc2)c2ccccc2n1Cc1ccccc1F,1.8% (active)
2,O=C1OC(c2ccc(Cl)cc2)=N/C1=C\c1cccnc1,90.6% (inactive)
3,Cc1cc(C)cc(NC(=S)NCc2ccc(F)cc2)c1,78.2% (inactive)
4,Cc1nc(-c2ccccc2)sc1C(=O)/C=C/c1ccccc1,6.16% (inactive)
5,COc1ccc(N2C(=O)C(CC(=O)Nc3ccc(F)cc3)N(CCc3cccs3)C2=O)cc1 (stereo not given),84.4% (inactive)
6,Clc1cccc(CN2COc3c(cc(Cl)c4cccnc34)C2)c1,3.76% (active)
7,O=C(/C=C/Sc1ncn[nH]1)c1ccc(Cl)cc1,2.52% (active)
8,COc1ccccc1C(=O)Nn1c(-c2cccs2)nc2ccccc2c1=O,95% (inactive)
9,CN(C)CCNC(=O)Cc1ccc([N+](=O)[O-])cc1,98.8% (inactive)
10,S=C(NCc1ccc(Cl)cc1)NC1CCCCC1,77.6% (inactive)
11,CC(=O)c1ccc(NC(=S)NC(=O)CC(C)C)cc1,98.8% (inactive)
12,O=C(NC(Nc1nc2ccc([N+](=O)[O-])cc2s1)(C(F)(F)F)C(F)(F)F)c1ccccc1,1.46% (active)
13,NS(=O)(=O)c1ccc(CCNC(=S)Nc2ccc(S(N)(=O)=O)cc2)cc1,96.8% (inactive)
14,Cc1ccc(S(=O)(=O)N2CCC(C(=O)N[C@@H](C)C(=O)NCc3ccco3)CC2)cc1,102% (inactive)
15,Cc1ccc(C)c(NC(CC(=O)c2ccccc2)C(=O)OCC(=O)c2cccs2)c1 (stereo not given),85% (inactive)
16,Cc1cc(C)c2nc3nc(C)cc(C)c3c(N)c2c1,2.26% (active)
17,CCOc1ccc(NC(=O)CCC(=O)N/N=C/c2ccc([N+](=O)[O-])s2)cc1,6.05% (inactive)
18,CC(C)(C)NCCCOc1ccc(Cl)cc1C(C)(C)C,40.9% (inactive)
19,Nc1nnc(SCC(=O)Nc2ccc3nc(SCC(=O)Nc4ccccc4)sc3c2)s1,72.2% (inactive)
20,N=c1c2c(-c3ccccc3)c(-c3ccccc3)oc2ncn1Cc1ccco1,54.2% (inactive)
21,COc1ccc(NS(=O)(=O)c2ccc(NC(=S)NC(=O)/C=C/c3ccc(C)cc3)cc2)nn1,94.4% (inactive)
22,Cc1ccc(-n2nc(C)c(/C=N/NC(=O)c3cccs3)c2Cl)cc1,55.5% (inactive)
23,NC1=C([N+](=O)[O-])C(c2ccccc2)C2=C(CCCC2=O)O1 (stereo not given),95.7% (inactive)
24,CCOc1cc(N2CCOCC2)c(OCC)cc1NC(=O)COc1cccc2cccnc12,3.59% (active)
25,COc1ccc(C2CC(c3ccccc3)=NN2C(=O)c2ccc(Cl)c([N+](=O)[O-])c2)cc1 (stereo not given),10.4% (inactive)
26,O=C(c1cccc2ccccc12)N1CCN(c2ccccc2F)CC1,90.8% (inactive)
27,CCn1c(SCc2ccc(C)cc2)nnc1-c1nn(-c2ccccc2)ccc1=O,87.8% (inactive)

row,SMILES,viability
1,O=C(Nc1ccc2c(c1)OCCO2)c1ccncc1,94.3% (inactive)
2,COC(=O)CN1C(=S)N(c2ccccc2)C(=O)C1CC(=O)Nc1ccc(Cl)cc1 (stereo not given),91.3% (inactive)
3,CC(C)=C(NC(=O)c1ccccc1)C(=O)N/N=C(\C)c1ccccc1O,88.4% (inactive)
4,O=C(NCc1ccc(Cl)c(Cl)c1)c1cccnc1,100% (inactive)
5,O=C(Nc1cc(C(F)(F)F)ccc1Cl)C(=O)N1CCCCC1,91.1% (inactive)
6,CCN(CC)S(=O)(=O)c1ccc(C)c(NC(=O)COc2ccc(Br)cc2Cl)c1,84.6% (inactive)
7,COC(=O)Cc1csc(/N=C/c2c(O)n(-c3cccc(C(F)(F)F)c3)c(=O)c3ccccc23)n1,47.7% (inactive)
8,N#C/C(=C/c1cccc([N+](=O)[O-])c1)c1nnc2n1CCCCC2,30.1% (inactive)
9,CC(=O)NC1C(OCc2ccccc2)OC(COC(C)=O)C(OC(C)=O)C1OC(C)=O (stereo not given),96.9% (inactive)
10,CC(=O)c1cc(-c2ccccc2)n(CCC(=O)NC2CCCCCC2)c1C,74.8% (inactive)
11,O=[N+]([O-])c1ccc(N2CCN(S(=O)(=O)c3ccccc3)CC2)cc1N1CCc2ccccc2C1,89.4% (inactive)
12,Cn1cc([N+](=O)[O-])c(C(=O)Nc2cnn(Cc3ccc(F)cc3)c2)n1,3.56% (active)
13,Cc1cccc(C)c1NC(=O)C(c1ccccc1)N1CC(=O)Nc2ccccc21 (stereo not given),66% (inactive)
14,CCCCC(C(=O)OCC(=O)c1ccc(OC)cc1)N1C(=O)c2ccccc2C1=O (stereo not given),97.5% (inactive)
15,CCOc1ccc(C(=O)NC(=S)Nc2ccc(N3CCOCC3)c(Cl)c2)cc1[N+](=O)[O-],70.2% (inactive)
16,COC(=O)CN1C(C)=Nc2ccc(Br)cc2C1c1ccccc1 (stereo not given),0.62% (active)
17,CCCCCNC(=O)c1cccnc1SCC(=O)Nc1ccccc1OC,91.1% (inactive)
18,CCOC(=O)C1=C(C)Nc2nc3ccccc3n2C1c1cccs1 (stereo not given),90.1% (inactive)
19,O=C(Nc1ccc2ccccc2c1)/C(=C\c1ccc2c(c1)OCO2)NC(=O)c1ccco1,95.8% (inactive)
20,Cc1ccc(S(=O)(=O)N2CCN(CC(=O)N/N=C/c3cc([N+](=O)[O-])ccc3Cl)CC2)cc1,74.4% (inactive)
21,CC(Nc1nc(N2CCCC2)nc2ccccc12)c1ccccc1 (stereo not given),2.77% (active)
22,O=C(c1cccs1)N1CCN(Cc2ccc3c(c2)OCO3)CC1,94.4% (inactive)
23,O=C(c1cncc(Br)c1)N1CCN(c2ccc([N+](=O)[O-])cc2)CC1,83.7% (inactive)
24,Cc1cc(OCCCC(=O)NCCN2C(=O)S/C(=C\c3cccnc3)C2=O)ccc1Cl,78.4% (inactive)
25,COc1ccccc1-n1nnnc1S(=O)(=O)Cc1ccc(Cl)cc1,3.39% (active)
26,CCOc1ccc2nc(Nc3nc4ccc(NC(C)=O)cc4s3)sc2c1,90.5% (inactive)
